Inconclusive results are not listed. Active and inactive are the calls of the source. Calls come from the whole dose curve; as a rule, active = well fitted curve in the direction sought with a large enough effect in the signal ratio, with a control signal flat (not every such curve was filed as active); inconclusive = small, poorly fitted or top-dose-only effect, or effect the other way, or a change in a side signal; inactive = no such curve, though single readings can be large or run the other way; the % refers to the signal ratio.
Each compound was assayed against Estrogen receptor (Homo sapiens) (UniProt P03372) (assay: qHTS assay for small molecule antagonists of estrogen receptor alpha signaling (AID 588513)). Details: ER-alpha-UAS-bla HEK293, beta-lactamase ratio, antagonist mode; series mostly up to 76.9 µM.
Source text: NIH Chemical Genomics Center [NCGC]
U.S. Environmental Protection Agency [EPA]
National Institutes of Environmental Health Sciences [NIEHS]
National Toxicology Program [NTP]
Estrogen receptor alpha (ER-alpha) is an important member of nuclear hormone receptors. ER-alpha plays important role in breast cancer as well as in other women's health issues. The majority of breast cancers is estrogen receptor (ER) positive and depends on estrogen for growth. There is also growing concern for some of environmental chemicals which may contribute the increasing the incidence of breast cancer. Therefore, it is important to understand the effect of environmental chemicals in ER-alpha signaling pathway.
NCGC Assay Protocol Summary
Using a beta-lactamase reporter-gene under control of the ER response element, a cell-based assay [ER-alpha-UAS-bla GripTiteTM cell-Based Assay from Invitrogen] was used to measure ER-alpha signaling pathway in antagonist mode. ER-alpha-UAS-bla-GripTite HEK 293 cells were used with assay medium containing 2% charcoal/dextran treated FBS, 0.1 mM NEAA and 1 mM sodium pyruvate. Cells were cultured in this assay medium overnight in the flasks before the assay. The assay was performed in clear bottom black Greiner 1536-well plates. 17-beta-estradiol was used as a positive control in the screen. Library compounds were measured for their ability to inhibit the reporter gene activity. Compounds were screened in a titration series in 1536-well format. […] Data was normalized relative to 17-beta-estradiol control (0.5nM, 100%), and DMSO only wells (basal, 0%). Concentration-response titration points for each compound were fitted to the Hill equation yielding concentrations of half-maximal inhibition (IC50) and maximal response (efficacy) values.
qHTS protocol for ER-alpha beta-lactamase assay in antagonist mode
[Step] [Parameter] [Value] [Description]
1. Reagent; 5 uL; 5000 cells/well
2. Incubation; 37 C for 4 hrs
- Dose response, Start 38uM, 1:2 dilutions with duplicates
- Two columns with 38 and 19uM (final) concentration.
5. Agonist (Stimulator); 1uL; 17-beta-estradiol at 0.5nM (final) concentration
6. Incubation; 37 C for 18 hrs
7. Detection reagent; 1 uL of CCF4-dye
8. Incubation; RT for 2 hrs
9. Detection; Fluorescence; Envision plate reader or Acumen plate reader

Sequence of Estrogen receptor (Homo sapiens) (P03372 whole entry, looked up): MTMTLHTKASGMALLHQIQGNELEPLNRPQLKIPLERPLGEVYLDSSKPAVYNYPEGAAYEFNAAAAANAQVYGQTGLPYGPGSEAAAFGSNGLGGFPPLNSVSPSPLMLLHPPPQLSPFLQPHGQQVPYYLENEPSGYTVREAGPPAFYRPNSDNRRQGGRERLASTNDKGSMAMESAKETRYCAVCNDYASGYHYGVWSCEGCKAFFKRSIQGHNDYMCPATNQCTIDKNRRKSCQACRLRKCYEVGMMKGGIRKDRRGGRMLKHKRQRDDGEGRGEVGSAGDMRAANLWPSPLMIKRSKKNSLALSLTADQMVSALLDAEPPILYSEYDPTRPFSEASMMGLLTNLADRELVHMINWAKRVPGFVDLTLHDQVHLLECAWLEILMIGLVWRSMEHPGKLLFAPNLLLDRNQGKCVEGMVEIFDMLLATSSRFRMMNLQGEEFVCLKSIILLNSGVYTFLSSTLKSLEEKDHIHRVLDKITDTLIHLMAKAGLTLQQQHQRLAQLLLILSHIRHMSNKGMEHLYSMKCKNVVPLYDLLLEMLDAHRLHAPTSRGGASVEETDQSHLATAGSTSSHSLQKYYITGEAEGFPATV

SMILES | outcome
C=CC(=O)OCCCCCCOC(=O)C=C | inactive
O=C(Cl)c1ccc([N+](=O)[O-])cc1 | inactive
CCCCNCC | inactive
Brc1cc(Br)c(Oc2cc(Br)c(Br)cc2Br)cc1Br | inactive
Cc1ccc(C(=O)O)cc1[N+](=O)[O-] | inactive
Oc1ccc2c(c1)OCO2 | inactive
O=C1c2ccccc2C(=O)C1(O)O | inactive
Oc1ccc(O)c2c(O)cccc12 | inactive
O=C=Nc1ccc(Cl)c(Cl)c1 | inactive
CC(C)S | inactive
Cc1cc(-c2ccc(N=Nc3cc(S(=O)(=O)O)c4ccccc4c3N)c(C)c2)ccc1N=Nc1cc(S(=O)(=O)O)c2ccccc2c1N | inactive
C=Cc1cccc(C)c1 | inactive
c1ccncc1 | inactive
CCNC(=S)NCC | inactive
CC(=O)c1ccc(Cl)c(Cl)c1Cl | inactive
CC(=O)Nc1cccc(C)c1 | inactive
c1c[nH]cn1 | inactive
OC1CCCCC1 | inactive
COc1ccc([N+](=O)[O-])cc1N | inactive
Cc1c(C(=O)O)c(O)cc2c1C(=O)c1c(O)c([C@H]3O[C@H](CO)[C@@H](O)[C@H](O)[C@H]3O)c(O)c(O)c1C2=O | inactive

SMILES | outcome
C1CCCNCC1 | inactive
Cc1c2ccccc2c(C)c2c1ccc1ccccc12 | inactive
CCCCCCN | inactive
CC(CCC(=O)O)(c1ccc(O)cc1)c1ccc(O)cc1 | inactive
Oc1cc2c(cc1O)[C@H]1c3ccc(O)c(O)c3OC[C@@]1(O)C2 | inactive
O=c1[nH]ncc2ccccc12 | inactive
Oc1cc(Cl)cc(Cl)c1Cl | inactive
Cc1cc(=O)oc2cc(O)cc(O)c12 | inactive
C=CC(C)(O)CCCC(C)CCCC(C)CCCC(C)C (stereo not given) | inactive
O=C1OC(=O)c2ccccc21 | inactive
Nc1ccc(-c2ccc(N)c(O)c2)cc1O | inactive
CCN(CC)c1ccc2c(C)cc(=O)oc2c1 | inactive
Cc1c(N)cccc1Cl | inactive
CCC(Cl)CC(Cl)C(Cl)C(Cl)C(Cl)C(C)Cl (stereo not given) | inactive
COc1ccc(C(=O)Nc2ccccc2)cc1[N+](=O)[O-] | inactive
Nc1ccccc1O | inactive
COc1ccc(C)cc1N | inactive
O=[N+]([O-])c1ccc(F)cc1F | inactive
Cc1ccccc1OCC1CO1 (stereo not given) | inactive
c1ccc(COCc2ccccc2)cc1 | inactive
